# Data taken from PubChem BioAssay (NCATS).
# Results filed as inconclusive are left out. Where a call stands in place of a potency, no number is given. The source made the active and inactive calls. The call rests on the fitted dose curve; in most records, active means well fitted curve in the direction sought with a large enough effect; inconclusive means small, poorly fitted or top-dose-only effect, or another doubt; inactive means no such curve, though single readings can be large; an effect the other way counts as inactive or inconclusive.
# Assays:
# [1] = qHTS for H2AX Agonists against the NCATS CANVASS Library (AID 1347378);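 further: phospho-H2AX S139 level in CHO-K1 lysates by TR-FRET emission ratio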
# In short: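 Following overnight seeding, CHO-K1 cells are incubated with a concentration series of compound for 3 hr at 37C (final DMSO 0.76%). Cells are then lysed, detection antibodies added, and emission ratio 665/620 nm recorded after 24 hr at room temperature.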
# [2] = qHTS for Inflammasome Signaling Inhibitors: IL-1-beta AlphaLISA screen against the NCATS CANVASS Library (AID 1347379); conditions: THP-1 LPS/ATP, IL-1B AlphaLISA secretion, 16 h; at 57.5 µM (top of the series) unless noted;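 further: human THP-1 cells primed with LPS then triggered with ATP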
# In short: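 Secreted IL-1B from human THP-1 cells quantified by AlphaLISA 16 hr after compound addition (final up to 57.5 uM). A 1 hr compound pretreatment preceded inflammasome activation with 250 ng/mL LPS plus 1.25 mM ATP (final).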
# [3] = qHTS for Antimalaria activity screened against the NCATS CANVASS Library (AID 1347380);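 further: Plasmodium falciparum strain Dd2 asexual parasites grown in red blood cells; nearly all actives have a fitted effect of over 40% in size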
# In short: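 SYBR Green fluorescence at 485/535 nm was read 18 hr after lysis. This followed a 72 hr incubation at 37C in 5% O2, 5% CO2 of Dd2-infected erythrocytes (0.3% parasitemia, 2.5% final hematocrit) with compounds titrated over 11 concentrations.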
# [4] = Inflammasome Signaling qHTS Counterscreen: IL-1-beta AlphaLISA counterscreen against the NCATS CANVASS Library (AID 1347381);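 further: cell-free check with purified IL-1β in medium and no THP-1 cells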
# In short: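 Purified IL-1-beta (4 pg/well) + compound, 11-pt conc. series; acceptor beads 6 ug/mL + biotin-Ab 0.6 nM final, 1 h RT; SA-donor 24 ug/ml final, 30 min dark RT; read ex 680/em 615.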
# [5] = Cytotoxicity qHTS for assessment of Hepg2 cells membrane integrity screened against the NCATS CANVASS Library (AID 1347387)
# In short: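 Membrane damage quantified as fluorescent LDH-release signal (ex 560, em 590 nm) in HepG2 cells treated 5 hr at 37C. qHTS format, 11 concentrations spanning 0.59 nM - 46 uM final, cells plated at 2000 per well the night before.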
# [6] = qHTS for Activators of p53 Stress Response Pathway screened against the NCATS CANVASS Library (AID 1347388)
# In short: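 Beta-lactamase reporter driven by p53 response elements in HCT-116 cells, read as the 460 nm/530 nm emission ratio after CCF4 loading, following 16 h of exposure to an 11-point series. Cell viability was measured in the same wells by CellTiter-Glo luminescence.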
# [7] = qHTS assay for small molecule disruptors of mitochondrial membrane potential screened against the NCATS CANVASS Library (AID 1347389); further: nearly all actives have a fitted effect of over 60% in size
# In short: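 Mitochondrial membrane potential in HepG2: 1 h compound treatment (11-point concentration series), 30 min m-MPI dye at 37C, then dual fluorescence of J-aggregates (ex 540/em 590) and monomers (ex 490/em 535); lower red/green ratio indicates depolarization.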
# [8] = Secretion counterscreen for inhibitors of the SERCaMP assay screened against the NCATS CANVASS Library (AID 1347390);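 further: light from luciferase secreted into medium read as a measure of general secretion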
# In short: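 Counterscreen identifying compounds that disrupt secretion, using SH-SY5Y cells with a constitutively secreted Gaussia luciferase reporter. A 20 h compound exposure (top 77 uM) precedes luminescent detection with coelenterazine.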
# [9] = qHTS for activators of Nrf2/ARE signaling pathway screened against the NCATS CANVASS Library (AID 1347391); further: nearly all actives have a fitted effect of over 60% in size
# In short: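 Eleven-point qHTS, 16 h treatment of HepG2 cells carrying an ARE-driven beta-lactamase reporter; CCF4 ratio read (405 nm excitation, 460 and 530 nm emission), with CellTiter-Glo ATP luminescence for viability.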
# [10] = qHTS for activators of dead-cell proteases activity screened against the NCATS CANVASS Library (AID 1347392);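 further: luminescence from protease leaking out of membrane-damaged cells cleaving impermeant substrate; rising signal means more cytotoxicity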
# In short: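 Luminescent dead-cell protease readout (AAF-aminoluciferin, 15 min, room temperature) after 5 h compound treatment of HepG2 cells (2000/well, pre-attached 18 h). Eleven concentrations.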
# [11] = Vero-766 cells viability qHTS against the NCATS CANVASS Library: Counterscreen for Zika virus inhibition assay (AID 1347394); further: nearly all actives have a fitted effect of over 60% in size
# In short: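 This cytotoxicity counterscreen uses African green monkey Vero 766 cells in the absence of Zika virus. Compounds are incubated with cells for 72 h, and ATP-based luminescence reports viability.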
# [12] = qHTS for inhibitors of Wild type Zika virus screened against the NCATS CANVASS Library (AID 1347396);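 further: ATP luminescence of surviving cells so rescue from viral cell killing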
# In short: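 Protection against wild-type Zika cytopathic effect is measured in African green monkey Vero 766 cells exposed to an 11-point compound series. Surviving cells are quantified by CellTiter Glo luminescence after 72 h.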
# [13] = Viability qHTS for inhibitors of the SERCaMP assay screened against the NCATS CANVASS Library (AID 1347400); further: nearly all actives have a fitted effect of over 70% in size
# In short: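 CellTiter-Glo luminescence measured cytotoxicity after 48 h at 37C of compound treatment (11-point series). Cells were SH-SY5Y-GLuc SERCaMP MJH297 derivatives, seeded at 1000 per well 4 h beforehand.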
# [14] = qHTS to identify inhibitors of the type 1 interferon - major histocompatibility complex class I in skeletal muscle: primary screen against the NCATS LOPAC collection (AID 1347405);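 further: lytic HiBiT luminescence reporting HLA-B protein level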; further: potency means the concentration at half of the fitted maximal effect
# In short: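 After 24 h at 37 C with compounds (7-point, 1:4.3 dilutions, 46 uM top final) plus 4 ng/ml IFN-beta, luminescence from lytic HiBiT detection was measured. HLA-B*08:01 in C25cl48 myoblasts carried an endogenous C-terminal HiBiT tag; medium lacked dexamethasone.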
# [15] = qHTS for inhibitors of adenylyl cyclases using a fission yeast platform: a pilot screen against the NCATS LOPAC library (AID 1347410)
# In short: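 Growth medium went into the plates first, then compounds were pinned (final up to 57 µM), then CHP2027 yeast were added. Plates were incubated overnight (18 h) at 30C in the dark, and GFP was measured by laser scanning cytometry.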
# [16] = Validation qHTS assay for inhibitors of Activation Induced Cytidine Deaminase (AID): UDG Counterscreen signal (AID 1347427)
# In short: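 Fluorescence at 560 nm excitation, 665 nm emission reports UDG signal after 250 mM NaOH (2x) addition and 30 min. Enzymes (AID 1 uM, UDG 2 U/mL, at 4/3x) preincubated 10 min with compound, then 4 h with 4x 250 nM DJC20/DJC23 substrate at room temperature.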
# [17] = target: Single-stranded DNA cytosine deaminase (Homo sapiens) (UniProt Q9GZX7); assay: Validation qHTS assay for inhibitors of Activation Induced Cytidine Deaminase (AID): AID signal (AID 1347429)
# In short: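 Compounds (final up to 114 uM) preincubated with AID plus UDG; 250 nM DJC20/DJC23 substrate mix (4x stock) added, 4 hr at room temperature, then NaOH, 30 min. Read 1 fluorescence at 540 nm excitation, 590 nm emission.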
# [18] = qHTS to identify inhibitors of the type 1 interferon - major histocompatibility complex class I in skeletal muscle: primary screen against the NCATS Mechanism Interrogation Plate v5.0 (MIPE) Libary (AID 1347411); further: nearly all actives have a fitted effect of over 65% in size
# In short: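 Luminescence from CRISPR HiBit-tagged endogenous HLA-B in human myoblasts reported MHC class I level after 24 h of IFN-beta (4 ng/ml) plus compound. Compounds ran as 11-point 1:3 series, top 46 uM final.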
# [19] = qHTS for inhibitors of ER calcium dysfunction: SERCaMP assay screened against the NCATS CANVASS Library (AID 1347393);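 further: lower secreted reporter signal means inhibitor of ER calcium depletion; nearly all actives have a fitted effect of over 40% in size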
# In short: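 Thapsigargin-induced ER calcium depletion drives GLuc-SERCaMP secretion from SH-SY5Y cells; compounds given 16 h beforehand were scored by lowered coelenterazine luminescence after 4 h challenge.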
# [20] = Redox Reaction Profiling qHTS: Assay Interference Panel against the NCATS CANVASS Library (AID 1347401)
# In short: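 Redox-cycling liability assessed as DTT-driven conversion of resazurin (5 uM, with 200 uM DTT, HEPES pH 7.3) to fluorescent resorufin. Fluorescence at 525/598 nm measured initially and after 15 min dark incubation.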
# Chain of Single-stranded DNA cytosine deaminase (Homo sapiens) (Q9GZX7 whole entry, looked up): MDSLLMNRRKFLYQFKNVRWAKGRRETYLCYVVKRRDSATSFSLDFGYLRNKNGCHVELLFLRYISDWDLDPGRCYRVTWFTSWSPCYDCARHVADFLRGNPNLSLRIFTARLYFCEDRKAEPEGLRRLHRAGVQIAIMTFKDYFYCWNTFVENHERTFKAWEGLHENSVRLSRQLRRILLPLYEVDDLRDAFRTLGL
structure (smiles),measurement,setting,value
CC(=O)NCCc1c[nH]c2ccc(O)cc12,outcome,[1],inactive
same,outcome,[2],inactive
same,outcome,[3],inactive
same,outcome,[4],inactive
same,outcome,[5],inactive
same,outcome,[6],inactive
same,outcome,[7],inactive
same,outcome,[8],inactive
same,outcome,[9],inactive
same,outcome,[10],inactive
same,outcome,[11],inactive
same,outcome,[12],inactive
same,outcome,[13],inactive
same,Potency,[14],inactive
same,outcome,[15],inactive
same,Potency,[16],inactive
same,Potency,[17],inactive
CC(C)NCC(O)COc1ccc(CC(N)=O)cc1 (configuration not stated),Potency,[14],inactive
same,outcome,[15],inactive
same,Potency,[16],inactive
same,Potency,[17],inactive
O=C(OCCN1CCOCC1)C1(c2ccccc2)CCCCC1,Potency,[14],inactive
same,outcome,[15],inactive
same,Potency,[16],inactive
same,Potency,[17],inactive
CC[n+]1c(/C=C/C=C2/N(C)c3ccccc3C2(C)C)sc2ccccc21,Potency,[14],5.01 µM (active)
same,outcome,[15],inactive
same,Potency,[16],inactive
CC1CCN(CC[C@H]2CCCN2S(=O)(=O)c2cccc(O)c2)CC1,Potency,[14],inactive
same,outcome,[15],inactive
same,Potency,[16],inactive
same,Potency,[17],inactive
CC1=C(/C=C/C(C)=C/C=C/C(C)=C\C(=O)O)C(C)(C)CCC1,Potency,[14],inactive
same,outcome,[15],inactive
same,outcome,[18],inactive
same,Potency,[16],inactive
same,Potency,[17],inactive
N[C@@H](CS(=O)O)C(=O)O,Potency,[14],inactive
same,outcome,[15],inactive
same,Potency,[16],inactive
same,Potency,[17],inactive
CSC(N)=NCCC[C@H](N)C(=O)O,Potency,[14],inactive
same,outcome,[15],inactive
same,Potency,[16],inactive
same,Potency,[17],inactive
O=C(O)C1CCCNC1 (configuration not stated),Potency,[14],inactive
same,outcome,[15],inactive
same,Potency,[16],inactive
same,Potency,[17],inactive
Cn1c(=O)c2[nH]c(C3CCCC3)nc2n(C)c1=O,Potency,[14],inactive
same,outcome,[15],inactive
same,Potency,[16],inactive
same,Potency,[17],inactive
O=C(O)Cc1ccc(O)c(O)c1,Potency,[14],inactive
same,outcome,[15],inactive
same,Potency,[16],inactive
same,Potency,[17],inactive
NC(N)=N[C@@H](CCC(=O)O)C(=O)O,Potency,[14],inactive
same,outcome,[15],inactive
same,Potency,[16],inactive
same,Potency,[17],inactive
CN1Cc2sccc2C(c2ccc(O)c(O)c2)C1 (configuration not stated),Potency,[14],inactive
same,outcome,[15],inactive
same,Potency,[16],inactive
same,Potency,[17],inactive
CN1CCCC1CCOC(C)(c1ccccc1)c1ccc(Cl)cc1 (configuration not stated),Potency,[14],inactive
same,outcome,[15],inactive
same,Potency,[16],inactive
same,Potency,[17],inactive
O=C(O)Cc1c[nH]c2ccc(O)cc12,outcome,[1],inactive
same,outcome,[2],inactive [at 114 µM]
same,outcome,[4],inactive
same,outcome,[5],inactive
same,outcome,[6],inactive
same,outcome,[7],inactive
same,outcome,[8],inactive
same,outcome,[9],inactive
same,outcome,[10],inactive
same,outcome,[19],inactive
same,outcome,[11],inactive
same,outcome,[12],inactive
same,outcome,[13],inactive
same,outcome,[20],inactive
same,Potency,[14],inactive
same,outcome,[15],inactive
same,Potency,[16],inactive
same,Potency,[17],inactive
